# This is a sample that favours compounds with a hit; in the whole collection about 19% have one here.
# KB-3-1 tox – KB-3-1 parental cell cytotoxicity. Potency, µM (highest dose often 46.1 µM), actives largely listed as cytotoxic. hit rate 1.4% among 400,000. KB-3-1 viability, CellTiter-Glo ATP luminescence, 72 h. AID 1347075; further: nearly all actives have a fitted effect of over 60% in size
#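 Multi-concentration cytotoxicity screen in KB-3-1 cells grown in DMEM lacking phenol red with 10% FBS. After 72 h at 37 °C with compound, ATP-dependent luminescence was recorded.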
# DT40 TDP1 no CPT – qHTS for Inhibitors of human tyrosyl-DNA phosphodiesterase 1 (TDP1): qHTS in cells in absence of CPT | DT40 Tdp1-/- hTDP1 cells, no CPT, ATP luminescence, 48 h | Potency, µM (series often up to 46.2 µM), actives largely listed as inhibitors | hit rate 15% among 420,000 | AID 686978, 2013; further: nearly all actives have a fitted effect of over 55% in size
#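 Compound effects on proliferation are scored in DT40 Tdp1-/-;hTDP1 cells in the absence of CPT. ATP levels (CellTiter-Glo luminescence) are recorded after a ≥48 hr, 37 °C incubation.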
# TDP1 cell CPT – growth inhibition of DT40 Tdp1-/-;hTDP1 cells with camptothecin (screen for TDP1 inhibitors); chicken DT40 Tdp1-/-;hTDP1 cells + 20 nM CPT, ATP luminescence, 48 h; Potency, µM (titrated, usually from 46.2 µM), actives largely listed as inhibitors; hit rate 12% among 420,000; AID 686979; further: nearly all actives have a fitted effect of over 55% in size
#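 Chicken DT40 Tdp1-/- cells stably complemented with human TDP1 were seeded at 400 cells/well in medium containing 20 nM camptothecin, exposed to pin-transferred compounds, and grown at 37 °C for at least 48 hr. Viability was read as ATP luminescence.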
# HT1080-NT tox – kills 2HG-producing HT-1080-NT fibrosarcoma cells | HT-1080-NT fibrosarcoma viability, CellTiter-Glo ATP luminescence, 48 h | Potency, µM (highest dose often 46.1 µM), usual class: cytotoxic | hit rate 1.6% among 360,000;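 further: NT is the 2HG producing partner of a matched IDH1 knockdown line; nearly all actives have a fitted effect of over 55% in size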
#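 Fibrosarcoma NT cells, 750 per well in 5% FBS RPMI, were exposed to compound for 48 hours. Viability: CellTiter-Glo luminescence.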
# KB-V1 MDR tox – KB-V1 MDR subline cytotoxicity; KB-V1 MDR cells viability, CellTiter-Glo, 72 h; Potency, µM (series often up to 46.1 µM), actives largely listed as cytotoxic; hit rate 3.4% among 400,000; AID 1347076; further: nearly all actives have a fitted effect of over 60% in size
#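 Drug-selected KB-V1 cells, grown in DMEM lacking phenol red with 10% FBS, receive compound titrations; after three days at 37 degrees C, surviving cell ATP is quantified by CellTiter-Glo luminescence and responses normalized and curve-fitted.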
# HT1080 IDH1KD tx – HT-1080 IDH1 knockdown cell toxicity (counter line) | HT-1080 IDH1 knockdown viability, ATP luminescence, 48 h | Potency, µM (titrated, usually from 46.1 µM), actives largely listed as cytotoxic | hit rate 2% among 360,000
#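 Knockdown cells (IDH1KD HT-1080) received compounds 2 h after plating at 750 cells/well and were kept 48 h at 37 °C in 5% FBS RPMI. A CellTiter-Glo luminescence read gave % activity for curve fitting.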
# A number is an active result; . = inactive; ? = inconclusive; / = no result given; [ ] = dose if it differs, or a comment. The call rests on the fitted dose curve; in most records, active means well fitted curve in the direction sought with a large enough effect; inconclusive means small, poorly fitted or top-dose-only effect, or another doubt; inactive means no such curve, though single readings can be large; an effect the other way counts as inactive or inconclusive.
SMILES,KB-3-1 tox,DT40 TDP1 no CPT,TDP1 cell CPT,HT1080-NT tox,KB-V1 MDR tox,HT1080 IDH1KD tx
O=C(Nc1ccc(F)c(Cl)c1)N1CCC2(CC1)Oc1ccccc1C(=O)N2Cc1ccccc1F,/,12µM,?,/,/,/
O=C(c1cccc(-c2nnc(-c3ccccc3)o2)c1)N1CCCCC1,.,15µM,?,.,?,.
CC(=O)c1ccc(NC(=O)COC(=O)c2c3c(nc4ccccc24)/C(=C\c2cccs2)CCC3)cc1,.,16µM,13µM,.,16µM,?
CCc1ccc(C(=O)CCC2CCCCC2=O)cc1 (stereo unspecified),.,16µM,?,.,.,.
CC1(C(=O)OCC(=O)Nc2ccc(S(=O)(=O)N3CCOCC3)cc2)CC1(Cl)Cl (stereo unspecified),.,.,.,.,.,.
CCn1ncc([N+](=O)[O-])c1C(=O)Nc1ccc(C)c(C)c1,.,.,.,.,.,.
C[C@@H]1CN([C@@H](C)CO)S(=O)(=O)c2ccc(-c3ccccc3)cc2O[C@@H]1CN(C)Cc1ccccc1C(=O)O,.,?,.,.,.,.
Cc1ccc(F)c(S(=O)(=O)NC(=O)C2(C)CCN2C(=O)c2ccc(C(F)(F)F)nc2C)c1 (stereo unspecified),.,.,.,.,.,?
COc1ccccc1CNC(=O)C(=O)NCC(c1cccnc1)N1CCN(c2ccccc2)CC1 (stereo unspecified),.,?,?,/,.,/
CSc1cccc(NC(=O)CC(c2ccc(F)cc2)N2Cc3ccccc3C2=O)c1 (stereo unspecified),/,21µM,23µM,/,/,/
O=C(/C=C/c1ccc[nH]1)c1ccccc1,.,?,26µM,.,.,.
CCNC(=O)c1c(C)oc2ncn(C)c(=O)c12,.,.,.,/,.,/
O=C(Nc1ccccc1C(F)(F)F)C1CCN(S(=O)(=O)Cc2ccccc2)CC1,.,.,.,/,.,/
CCc1noc(C)c1C(=O)Nc1ccccc1N1CCOCC1,.,?,?,.,.,.
CC(C)(C)c1ccc(C(=O)OC/C(O)=C(\C#N)c2nc3ccccc3s2)cc1,.,?,?,.,.,.
O=C(C=C1NCCN1)c1ccccc1,.,.,.,.,?,.
C[C@@H]1CCCCO[C@@H](CN(C)Cc2ccccc2)[C@@H](C)CN([C@H](C)CO)C(=O)c2cc(NC(=O)Nc3cccc4ccccc34)ccc2O1,.,21µM,.,.,?,.
O=C(Nc1cccc(Cl)c1)c1ccc2c(c1)CCN2S(=O)(=O)c1ccccc1,.,21µM,13µM,/,.,/
O=[N+]([O-])c1ccc(/C=N/n2c(C3CCCCC3)n[nH]c2=S)cc1,.,16µM,?,.,.,.
CC(C)C1OC(CCc2ccccc2)Cc2[nH][nH]c(=O)c21 (stereo unspecified),.,23µM,.,?,.,?
O=C(N[C@H]1C/C=C\C[C@@H](CC(=O)N(CCO)Cc2ccccc2)C(=O)N2CCC[C@@H]2COC1=O)OCC1c2ccccc2-c2ccccc21,.,6.5µM,8.2µM,.,.,.
Cn1cc(S(C)=O)c(=O)c2ccc(F)cc21 (stereo unspecified),/,.,.,/,/,/
OCC1(CCOc2ccccc2)CCN(Cc2ccc3c(c2)OCCO3)CC1,.,.,.,.,.,.
CCOC(=O)c1cc(CC)sc1N1C(=O)CC(Sc2ccccc2C(=O)O)C1=O (stereo unspecified),.,4.11µM,2.91µM,.,.,.
CCc1ccc(CNC(=O)c2ccc(-n3c(C)cc4c3CCC(C)C4)cc2)cc1 (stereo unspecified),.,20.6µM,16.4µM,/,.,/
SMILES,KB-3-1 tox,DT40 TDP1 no CPT,TDP1 cell CPT,HT1080-NT tox,KB-V1 MDR tox,HT1080 IDH1KD tx
CSc1n[nH]c(-c2sccc2OCc2ccc(C)cc2)n1,.,.,.,.,16µM,.
Cc1ccc(NCCCn2cnc(C(=O)Nc3ccc(C)c(C)c3)n2)cc1C,.,.,.,.,?,.
O=C1c2cccc3cccc(c23)C(=O)C1(O)O,.,2.3µM,1µM,?,.,18µM
Cc1cc(CNC(=O)c2cnn(-c3ncc4c(n3)-c3ccccc3CC4)c2C2CC2)on1,/,?,16µM,/,/,/
CC(=O)COc1c(-c2ccco2)oc2ccccc2c1=O,.,.,.,.,.,.
CCN(Cc1ccccc1)S(=O)(=O)c1ccc(F)c(C(=O)Nc2ccc(C(C)C)cc2)c1,.,18.4µM,14.6µM,/,.,/
CN(C)c1ccc(NC(=O)c2cc3c(=O)n4ccccc4nc3n2C)cc1,.,14.6µM,?,.,?,.
COc1cccc(-c2csc(N3CCN(C(=O)C4CCCCC4)CC3)n2)c1,?,?,?,.,18µM,.
CC(C)c1ccccc1NC(=O)CN1C(=O)c2ccccc2C1=O,.,.,.,.,.,.
CC(C)N=c1cc2n(-c3ccc(Cl)cc3)c3ccccc3nc-2cc1Nc1ccc(Cl)cc1,.,16.4µM,13µM,.,?,.
CCCOc1ccc(-c2nc(N3CCCCC3)c3ccccc3n2)cc1,.,.,.,/,.,/
COc1ccc2nc(SCC(=O)Nc3ccccc3)[nH]c2c1,.,.,?,.,.,.
Cc1ccc(N2C(=O)c3cccc4c(N5CCN(C)CC5)ccc(c34)C2=O)c2cccnc12,.,?,?,?,.,11µM
CC1CCN(Cc2ccc(NC(=O)C3CCN(c4nnc(-n5cccc5)s4)CC3)cc2)CC1,.,?,18.4µM,.,.,.
C=CCn1c(-c2ccccc2)nc2nc3ccccc3nc21,.,18µM,18µM,.,.,.
Cc1cc(C)n(-c2nc3ccccc3c(=O)n2OCC(=O)OCc2ccccc2)n1,23.1µM,5.8µM,5.8µM,?,.,?
N#CC(=C(O)COC(=O)CCCNC(=O)c1ccc(Cl)cc1)c1nc2ccccc2[nH]1,.,.,?,.,.,.
CCOc1cc(/C=C2\SC(=O)N(c3ccc(O)cc3)C2=O)ccc1O,.,?,?,.,.,.
